In PubChem BioAssay (EPA / NIEHS):
“And” between values parts separate entries of the source, which are not always exact repeats. Equal entries are not always repeated. Results filed as inconclusive are left out. Where a structure was tested more than once in an assay, its records may differ in their call. The source made the active and inactive calls. The calls were made as follows, unless noted: active = hit-call score of the fitted dose curve at least 0.9, where 1 is the maximum; inactive = score below 0.9.

Columns and labels:
[1] = CCTE_Shafer_MEA_dev_correlation_coefficient_mean: CCTE's Neural Network Formation Assay for Mean Correlation Coefficient, Shafer Lab (AID 2284093);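 as to AC50: well mean pairwise spike train correlation integrated as AUC over recording days 5 to 12; potency fitted for loss of correlation relative to DMSO vehicle wells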
In short: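 Extracellular firing from rat cortical networks on 48-well MEAs, DMSO-referenced, negative fitting direction. Compound present from plating to DIV12; mean pairwise correlation per well integrated over DIV5–12 recordings by trapezoidal AUC.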

[2] = IUF_NPC1b_proliferation_BrdU_72hr: Leibniz Research Institute for Environmental Medicine (IUF) 72-hour Neural Progenitor Cell Bromodeoxyuridine (BrdU) Proliferation Assay (NPC1b) (AID 2284207)
In short: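 BrdU luminescence ELISA quantified DNA synthesis over the last 16 h of a 72 h exposure, fitted against DMSO. Primary hNPC spheres from gestational week 16-19 cortex grown with EGF/FGF at 37C, pH 7.2-7.6.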

[3] = IUF_NPC1a_proliferation_area_72hr: Leibniz Research Institute for Environmental Medicine (IUF) 72-hour Neural Progenitor Cell Proliferation Area Assay (NPC1a) (AID 2284208)
In short: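 Proliferation is scored as sphere area gain in primary human fetal neural progenitors treated for 72 h in EGF/FGF-containing medium. Viability, LDH and BrdU readouts come from the same wells.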

[4] = IUF_NPC1_viability_72hr: Viability Assessment at 72 hours in the Leibniz Research Institute for Environmental Medicine (IUF) Neural Progenitor Cell Proliferation Assay (NPC1) (AID 2284209)
In short: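 hNPC spheres, 1/well, EGF+FGF medium, 37C/5% CO2; dosed day 0, 72 h, no re-dosing. Resazurin reduction (alamar blue) fluorescence; DMSO = negative control/baseline; growth-factor-free wells as positive control.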

[5] = CCTE_Mundy_HCI_Cortical_Synap_Neur_Matur_NeuriteSpotCountPerNeuriteLength: CCTE's Synaptogenesis and Neurite Maturation Assay in rat cortical cells for Neurite Spot Count per Neurite Length, Mundy Lab (AID 2284210)
In short: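 Rat primary cortical cultures, AraC added at DIV 5 to suppress glia; chemical exposure from DIV 7 to DIV 12. Fixed cells stained for MAP2 and synaptophysin plus Hoechst; synaptophysin puncta per neurite length quantified by high-content imaging, relative to DMSO.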

[6] = CCTE_Mundy_HCI_Cortical_Synap_Neur_Matur_BPCount: CCTE's Synaptogenesis and Neurite Maturation Assay in rat cortical cells for Branch Point Count, Mundy Lab (AID 2284211)
In short: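 Rat primary cortical cultures, AraC added DIV 5; chemicals dosed DIV 7 through DIV 12. Fixed cells stained for MAP2, synaptophysin and Hoechst; neurite branch points counted by automated high-content imaging, fitted relative to DMSO.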

[7] = CCTE_Mundy_HCI_Cortical_NOG_NeuriteCount: CCTE's Neurite Outgrowth Assay in rat cortical cells for Neurite Count, Mundy Lab (AID 2284212);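 also: cells fixed about two days after chemical exposure began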
In short: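 Neurite number per cell from high-content imaging of betaIII-tubulin immunostaining, with Hoechst nuclear counterstain.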

[8] = CCTE_Mundy_HCI_Cortical_NOG_NeuriteLength: CCTE's Neurite Outgrowth Assay in rat cortical cells for Neurite Length, Mundy Lab (AID 2284213)
In short: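 Neurite length was read by high-content imaging of βIII-tubulin-labelled neurites in rat primary cortical cultures. Activity was fitted relative to DMSO.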

[9] = CCTE_Mundy_HCI_Cortical_Synap_Neur_Matur_NeuriteLength: CCTE's Synaptogenesis and Neurite Maturation Assay in rat cortical cells for Neurite Length, Mundy Lab (AID 2284214)
In short: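 Rat cortical neurons, AraC at DIV 5; compound + media change DIV 7, end DIV 12 (288.33 h). Fix, MAP2/synaptophysin/Hoechst immunostain, automated HCI of neurite length vs DMSO.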

[10] = CCTE_Mundy_HCI_Cortical_Synap_Neur_Matur_NeuriteSpotCountPerNeuron: CCTE's Synaptogenesis and Neurite Maturation Assay in rat cortical cells for Neurite Spot Count per Neuron Count, Mundy Lab (AID 2284215)
In short: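 Synapse density is scored as synaptophysin spots along neurites per neuron in fixed rat cortical neurons, measured at DIV 12 after chemical dosing at DIV 7. DMSO is the negative control and activity baseline.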

[11] = CCTE_Mundy_HCI_Cortical_Synap_Neur_Matur_SynapseCount: CCTE's Synaptogenesis and Neurite Maturation Assay in rat cortical cells for Synapse Count, Mundy Lab (AID 2284218)
In short: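 Primary rat cortical culture; AraC DIV 5 to arrest glia; compound + media change DIV 7; terminated DIV 12. PFA/Hoechst fix, anti-MAP2 + anti-synaptophysin immunostain; HCI synapse count/neuron; DMSO = baseline.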

[12] = CCTE_Mundy_HCI_Cortical_Synap_Neur_Matur_NeuriteCount: CCTE's Synaptogenesis and Neurite Maturation Assay in rat cortical cells for Neurite Count, Mundy Lab (AID 2284222);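 also: exposure from day 7 to day 12 in vitro with readout at day 12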
In short: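 In this multiplexed morphology readout, rat primary cortical neurons are fixed at DIV 12 following dosing at DIV 7 and stained for MAP2, synaptophysin and nuclei. High-content image analysis yields neurite count.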

[13] = TAMU_PeakParms_SingleDonor1434_Chronotropy: Texas A&M University (TAMU) 1.5-hr Human Induced Pluripotent Stem Cell (iPSC)-derived Cardiomyocytes Calcium (Ca+2) Flux Assay for Cardiotoxicity: Chronotropy (changes in peak frequency) (AID 2284217); conditions: actives raise or lower the signal
In short: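 Using fluorescent Ca2+ flux, average beats per second are measured in human iPSC-derived cardiomyocytes treated 90 min (0.5% DMSO vehicle, 0.2–100 uM). Non-beating data points are removed; activity is modeled in both directions relative to DMSO controls.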

[14] = CCTE_Mundy_HCI_hNP1_Pro_ResponderAvgInten: CCTE's Proliferation Assay in human neuroprogenitor cells, Mundy Lab (AID 2284224; active = hit-call score of the fitted dose curve at least 0.9, where 1 is the maximum;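 also: human neural progenitor cells hNP1 derived from WA09 embryonic stem cells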)
In short: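 Proliferation read as average intensity of BrdU-positive cells, imaged at 26.25 h post-dosing: chemical exposure started after 40–44 h culture, BrdU during final 4 h, paraformaldehyde fixation. Positive-direction fit relative to DMSO.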

[15] = BSK_BT_PBMCCytotoxicity: PBMC Cytotoxicity Assessment in the BioMAP Diversity Plus: BT Assay (AID 2284225); conditions: primary human B cells with PBMC;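 also: PBMC viability measured by Alamar Blue dye reduction fluorescence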
In short: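 PBMC (75,000/well) pretreated with compound 1 h, then activated with SEB and TSST-1 (20 ng/mL each final), incubated 90 h; Alamar Blue added 6 h, fluorescence read at 546/580 nm. Fitted relative to DMSO.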

[16] = read-out: Secreted IgG (sIgG), gene 3500; test: BSK_BT_sIgG: BioMAP Diversity Plus: BT Assay for Secreted IgG (sIgG) Biomarker Activity (AID 2284226); conditions: primary human B cells with PBMC
In short: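 Read-out: ELISA for secreted IgG after 24 h of chemical exposure in a B cell plus PBMC co-culture. Values reflect upward-direction fitting against DMSO negative controls.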

[17] = UKN4_HCS_LUHMES_neurite_outgrowth: University of Konstanz (UKN) Leist Lab Neurite Outgrowth Assay in human LUHMES cells (UKN4) (AID 2284206); conditions: actives raise or lower the signal
In short: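 Day 0 switch to differentiation medium; day 2 replate (30000 cells/well) without cAMP and GDNF; compounds added 30 min–2 h later. At 23.5 h, 30 min calcein-AM/H-33342 live stain, then imaging.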

[18] = CCTE_Mundy_HCI_hN2_NOG_NeuriteCount: CCTE's Neurite Outgrowth Assay in human hN2 cells for Neurite Count, Mundy Lab (AID 2284219; active = hit-call score of the fitted dose curve at least 0.9, where 1 is the maximum)
In short: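 In this morphology assay, hNP1-derived neurons received test chemical 2 h post-plating and were fixed two days later in warm paraformaldehyde/sucrose containing Hoechst 33342. Neurites, labelled by rabbit anti-βIII-tubulin (1:800) and Alexa Fluor-488 (1:500), were counted automatically.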

[19] = CCTE_Mundy_HCI_hN2_NOG_NeuriteLength: CCTE's Neurite Outgrowth Assay in human hN2 cells for Neurite Length, Mundy Lab (AID 2284220; active = hit-call score of the fitted dose curve at least 0.9, where 1 is the maximum)
In short: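 Read-out is neurite length from high-content imaging of βIII-tubulin/Alexa Fluor-488-labelled neurons, referenced to DMSO controls.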

[20] = CCTE_Mundy_HCI_hN2_NOG_NeuronCount: CCTE's Neurite Outgrowth Assay in human hN2 cells for Neuron Count, Mundy Lab (AID 2284221; active = hit-call score of the fitted dose curve at least 0.9, where 1 is the maximum)
In short: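 Read-out is the number of betaIII-tubulin-positive neurons imaged by automated high-content analysis, with DMSO as negative control.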

Structure (SMILES): CCNC(=O)NC(=O)C(C#N)=NOC
- outcome [1]: inactive
- outcome [2]: inactive
- outcome [3]: inactive
- outcome [4]: inactive
- outcome [5]: inactive
- outcome [6]: inactive
- outcome [7]: inactive
- outcome [8]: inactive
- outcome [9]: inactive
- outcome [10]: inactive
- AC50 [11]: 0.0179 µM (active)
- outcome [12]: inactive

Structure (SMILES): O=C1C2CC=CCC2C(=O)N1SC(Cl)(Cl)Cl (stereo not given)
- AC50 [1]: 9.85 µM (active)
- outcome [13]: inactive

Structure (SMILES): CC1(C)C(C(=O)OC(C#N)c2cccc(Oc3ccccc3)c2)C1(C)C (stereo not given)
- AC50 [1]: 4.17 µM (active)

Structure (SMILES): CS(=O)(=O)c1cc(C(F)(F)F)ccc1C(=O)c1cnoc1C1CC1
- outcome [1]: inactive
- outcome [2]: inactive
- outcome [3]: inactive
- outcome [4]: inactive
- outcome [5]: inactive
- outcome [6]: inactive
- outcome [7]: inactive
- outcome [8]: inactive
- outcome [9]: inactive
- outcome [10]: inactive
- outcome [11]: inactive
- outcome [12]: inactive
- outcome [14]: inactive

Structure (SMILES): COCC(C)N(C(=O)CCl)c1c(C)csc1C (stereo not given)
- outcome [15]: inactive
- AC50 [16]: 13.5 µM (active)

Structure (SMILES): N#CN=C1SCCN1Cc1ccc(Cl)nc1
- outcome [1]: inactive
- outcome [2]: inactive
- outcome [3]: inactive
- outcome [4]: inactive
- outcome [5]: inactive
- outcome [6]: inactive
- outcome [7]: inactive
- outcome [8]: inactive
- outcome [9]: inactive
- outcome [10]: inactive
- outcome [11]: inactive
- outcome [12]: inactive
- outcome [14]: inactive

Structure (SMILES): CN/C(=N\[N+](=O)[O-])NCc1cnc(Cl)s1
- outcome [1]: inactive
- outcome [2]: inactive
- outcome [3]: inactive
- outcome [4]: inactive
- outcome [5]: inactive
- outcome [6]: inactive
- outcome [7]: inactive
- outcome [8]: inactive
- outcome [9]: inactive
- outcome [10]: inactive
- outcome [11]: inactive
- outcome [12]: inactive

Structure (SMILES): COP(=S)(OC)SCn1nnc2ccccc2c1=O
- AC50 [1]: 15 µM (active)
- AC50 [17]: 15.4 µM (active)
- outcome [2]: inactive
- outcome [3]: inactive
- outcome [4]: inactive
- outcome [5]: inactive
- outcome [6]: inactive
- outcome [7]: inactive
- outcome [8]: inactive
- outcome [9]: inactive
- outcome [10]: inactive
- outcome [11]: inactive
- outcome [12]: inactive

Structure (SMILES): CNC(=O)Oc1cccc2ccccc12
- AC50 [1]: 12.8 µM (active)
- outcome [1]: inactive
- outcome [2]: inactive
- outcome [3]: inactive
- outcome [4]: inactive
- outcome [5]: inactive
- outcome [6]: inactive
- outcome [7]: inactive
- outcome [8]: inactive
- outcome [10]: inactive
- outcome [13]: inactive
- outcome [11]: inactive
- outcome [12]: inactive

Structure (SMILES): CS(=O)(=O)c1ccc(C(=O)C2C(=O)CCCC2=O)c([N+](=O)[O-])c1
- outcome [1]: inactive
- outcome [2]: inactive
- outcome [3]: inactive
- outcome [4]: inactive
- outcome [5]: inactive
- outcome [6]: inactive
- outcome [7]: inactive
- outcome [8]: inactive
- outcome [9]: inactive
- outcome [10]: inactive
- outcome [11]: inactive
- outcome [12]: inactive

Structure (SMILES): CCSC(=O)N1CCCCCC1
- outcome [1]: inactive
- outcome [2]: inactive
- outcome [3]: inactive
- outcome [4]: inactive
- outcome [5]: inactive
- outcome [7]: inactive
- outcome [8]: inactive
- outcome [9]: inactive
- outcome [10]: inactive
- outcome [11]: inactive
- outcome [12]: inactive

Structure (SMILES): CCOP(=O)(OCC)Oc1nc(Cl)c(Cl)cc1Cl
- AC50 [1]: 5.46 µM (active) and 7.1 µM (active)
- outcome [1]: inactive
- outcome [17]: inactive
- outcome [2]: inactive
- AC50 [3]: 8.27 µM (active)
- outcome [4]: inactive
- outcome [5]: inactive
- outcome [6]: inactive
- outcome [7]: inactive
- outcome [8]: inactive
- AC50 [9]: 16.2 µM (active)
- outcome [9]: inactive
- AC50 [10]: 9.92 µM (active)
- outcome [10]: inactive
- outcome [11]: inactive
- AC50 [18]: 50 µM (active)
- AC50 [19]: 38.4 µM (active)
- AC50 [20]: 50 µM (active)
- outcome [12]: inactive
- AC50 [14]: 73.7 µM (active)
- outcome [14]: inactive
